24 molecules from PubChem BioAssay (Tox21) can be followed below.

A number with no mark means an inactive call. Records with an inconclusive call do not appear. Calls of active or inactive are those of the source. Unless noted, calls come from the whole dose curve; as a rule, active = well fitted curve in the direction sought with a large enough effect in the repeat runs; inconclusive = weak or mixed curves; inactive = flat fitted curve, though single readings scatter.

A short description of assay [1]: qHTS assay to test for compound auto fluorescence at 535 nm (green) in HEK293 cells (AID 720680). In general terms: qHTS replaces the single test concentration by a dilution series.
A short description of assay [2]: qHTS assay to test for compound auto fluorescence at 460 nm (blue) in HEK293 cell free culture (AID 720681). Summed up: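 Test compounds were pinned into cell-free culture medium (DMEM with 10% FBS) and fluorescence was read directly at Ex/Em 405/460 nm. Signals were expressed as fluorescence equivalents of triamterene, with DMSO vehicle as control.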
Assay [3] is described as follows: qHTS assay to test for compound auto fluorescence at 535 nm (green) in HEK293 cell free culture (AID 720682). Summed up:
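Compounds were pin-transferred into cell-free DMEM with 10% FBS, and green fluorescence was read at excitation 485 nm and emission 535 nm. Intensities were expressed as fluorescein-equivalent values.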

The nature of assay [4]: qHTS assay to test for compound auto fluorescence at 590 nm (red) in HEK293 cell free culture (AID 720683). The gist of the method:
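Tox21 10K library compounds were pinned into cell-free DMEM with 10% FBS and fluorescence was read at excitation 540 nm. Activity is expressed as Rose Bengal sodium equivalency.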

Assay [5] is described as follows: qHTS assay to test for compound auto fluorescence at 590 nm (red) in HepG2 cell free culture (AID 720684). Summed up:
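Ex 540 / Em 590 nm read of compound in cell-free MEM (10% FBS). Rose Bengal sodium reference.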

Assay [6] is described as follows: qHTS assay to test for compound auto fluorescence at 460 nm (blue) in HepG2 cell free culture (AID 720685). Summed up: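 Cell-free plates of MEM plus 10% FBS received 23 nL compound or DMSO vehicle; blue-channel (405/460 nm) intensity scored against triamterene as reference fluorophore.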
A short description of assay [7]: qHTS assay to test for compound auto fluorescence at 535 nm (green) in HepG2 cell free culture (AID 720686).
Assay [8] in a line: qHTS assay to test for compound auto fluorescence at 460 nm (blue) in HepG2 cells (AID 720687). Summed up:
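Cells (2,000/well in MEM with 10% FBS) attached overnight at 37 C, then were exposed to compound or DMSO for 1 hr at 37 C, 5% CO2. Fluorescence read at Ex/Em 405/460 nm, expressed as triamterene-equivalent signal.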

In assay [9] the target is Glucocorticoid receptor (Homo sapiens) (UniProt P04150). The assay is described as follows: qHTS assay to identify small molecule agonists of the glucocorticoid receptor (GR) signaling pathway (AID 720691; active = well fitted activation curve with a large enough effect in the signal ratio in the repeat runs, not every such curve was filed as active; the % refers to the signal ratio; note: potency is the fitted concentration of half-maximal effect). Summed up: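 Compounds in DMSO, alongside positive controls, were added to GR-bla HeLa reporter cells and incubated 18 h at 37 C; GRE-driven beta-lactamase was detected by fluorescence after 2 h with FRET substrate at room temperature.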

Assay [10] has the same target. The assay is described as follows: qHTS assay to identify small molecule antagonists of the glucocorticoid receptor (GR) signaling pathway (AID 720692; active = well fitted inhibition curve with a large enough effect in the signal ratio in the repeat runs, not every such curve was filed as active; the % refers to the signal ratio). Summed up: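 In a 1536-well cell format, compounds were added 4 h after seeding GR-bla HeLa cells, together with dexamethasone at 5 nM final; reporter activity was measured by FRET-substrate fluorescence following 18 h at 37 C.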
% is set by controls: 0 for no effect and ±100 for the full control effect.

Chain of Glucocorticoid receptor (Homo sapiens) (P04150 whole entry, looked up): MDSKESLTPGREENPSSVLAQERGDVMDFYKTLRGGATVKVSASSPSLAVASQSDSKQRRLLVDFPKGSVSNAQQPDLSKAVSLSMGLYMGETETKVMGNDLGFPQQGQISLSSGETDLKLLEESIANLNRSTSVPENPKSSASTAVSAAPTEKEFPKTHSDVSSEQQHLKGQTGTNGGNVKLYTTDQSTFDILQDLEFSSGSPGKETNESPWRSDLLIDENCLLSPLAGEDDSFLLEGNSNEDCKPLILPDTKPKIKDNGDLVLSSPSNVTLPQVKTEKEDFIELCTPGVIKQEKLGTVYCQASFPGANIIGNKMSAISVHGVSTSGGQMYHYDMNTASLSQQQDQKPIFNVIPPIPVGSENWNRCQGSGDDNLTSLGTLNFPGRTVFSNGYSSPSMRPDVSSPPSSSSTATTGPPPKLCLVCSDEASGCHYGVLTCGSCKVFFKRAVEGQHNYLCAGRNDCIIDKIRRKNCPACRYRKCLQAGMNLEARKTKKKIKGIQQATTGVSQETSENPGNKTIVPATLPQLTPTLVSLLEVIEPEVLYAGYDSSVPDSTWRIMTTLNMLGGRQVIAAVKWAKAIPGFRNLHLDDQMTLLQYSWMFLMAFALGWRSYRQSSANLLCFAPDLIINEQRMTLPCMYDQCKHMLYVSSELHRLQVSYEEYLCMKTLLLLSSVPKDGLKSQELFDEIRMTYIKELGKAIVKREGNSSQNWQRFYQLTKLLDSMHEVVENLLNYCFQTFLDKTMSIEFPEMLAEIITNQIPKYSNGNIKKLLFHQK

For `CCCCN1C=CN(C)C1`, the fluorescence, % of fluorescein in assay [1] is -0.0653% [at 18.6 µM]. Further, the fluorescence, % of fluorescent control in assay [2] is -0.116% [at 18.6 µM]; in [4], 0.0298% [at 18.6 µM]; in assay [6], -0.0433% [at 18.6 µM]; in assay [8] it was 0.0295% [at 18.6 µM]. Further, the activity change in [3] is 0.0078% [at 18.6 µM]. In [5], the fluorescence, % of Rose Bengal was 0.057% [at 18.6 µM]. The fluorescence, % of fluorescein control in assay [7] was -0.069% [at 18.6 µM]. For the same molecule, the Potency result in [9] and in [10] was “inactive” throughout.
Consider `[K+]`, for which the outcome in assay [1], in [2], in assay [3], in assay [4], in assay [5] and in [7] was inactive. Besides, the molecule was classed as inactive in assay [8]. Besides, the Potency entry in assay [9] and in assay [10] was “inactive” each time.
Consider `COC(=O)C1=C(C)NC(C)=C(C(=O)OC(C)C)C1c1cccc2nonc12` (stereo not drawn), for which the fluorescence, % of fluorescein in assay [1] is -0.0539% [at 18.6 µM]. Moreover, the fluorescence, % of fluorescent control is 0.0173% [at 18.6 µM] in assay [2], -0.0484% [at 18.6 µM] in assay [4] and 0.0339% [at 18.6 µM] in assay [8]. Besides, the activity change in [3] is 0.0719% [at 18.6 µM]. Besides, in assay [5], the fluorescence, % of Rose Bengal is -0.0514% [at 18.6 µM]. In addition, the fluorescence, % of fluorescein control in [7] is -0.0109% [at 18.6 µM]. In addition, the Potency entry in [9] was “inactive”.
Consider `Nc1ccccn1`, for which the outcome in assay [1], in assay [2], in assay [3], in [4], in assay [5] and in assay [7] was inactive. For the same molecule, in [8], the call was inactive. For the same molecule, the Potency entry in assay [9] and in [10] was “inactive” throughout.
Consider `NCCCC(N)(C(=O)O)C(F)F` (stereo not drawn), for which the result in assay [1], in [2], in assay [3], in assay [4], in assay [5] and in assay [7] was inactive. Besides, the outcome in assay [8] was inactive. For the same molecule, the Potency result in assay [9] and in assay [10] was “inactive” each time.
As for `NCCCC[C@H](N[C@@H](CCc1ccccc1)C(=O)O)C(=O)N1CCC[C@H]1C(=O)O`, the fluorescence, % of fluorescein in assay [1] was -0.012% [at 18.6 µM]. For the same molecule, the results for the fluorescence, % of fluorescent control in assay [2], in [4] and in [8] were -0.095% [at 18.6 µM], 0.14% [at 18.6 µM] and 0.0286% [at 18.6 µM], respectively. In addition, in assay [3], the activity change was -0.028% [at 18.6 µM]. For the same molecule, the fluorescence, % of Rose Bengal in [5] was -0.221% [at 18.6 µM]. For the same molecule, in assay [7], the fluorescence, % of fluorescein control was -0.127% [at 18.6 µM]. Moreover, the Potency result in assay [9] and in assay [10] was “inactive” in each case.
For the molecule `Cc1c(N)c(=O)n(-c2ccccc2)n1C`, the fluorescence, % of fluorescein in [1] is -0.0771% [at 18.6 µM]. Further, the fluorescence, % of fluorescent control was 0.0935% [at 18.6 µM] in [2], 0.419% [at 18.6 µM] in assay [4] and -0.0556% [at 18.6 µM] in assay [8]. For the same molecule, the activity change in [3] was -0.102% [at 18.6 µM]. In assay [5], the fluorescence, % of Rose Bengal was 0.0086% [at 18.6 µM]. Also, the fluorescence, % of fluorescein control in [7] is -0.0689% [at 18.6 µM]. Also, the Potency entry in [9] and in assay [10] was “inactive” in each case.
Consider `CC(C)[C@H]1CC[C@@H](C)CC1=O`, for which the molecule was classed as inactive in assay [1], in assay [2], in [3], in assay [4], in assay [5] and in assay [7]. For the same molecule, the result in [8] was inactive.
For `CC(C)C(=O)OC(=O)C(C)C`, the outcome in assay [1], in assay [2], in assay [3], in assay [4], in assay [5] and in assay [7] was inactive. In addition, in assay [8], the molecule was classed as inactive. Also, the Potency entry in assay [9] and in [10] was “inactive” in each case.
As to `CC(C)=CCC/C(C)=C/C#N`, the outcome in assay [1], in assay [2], in [3], in [4], in [5] and in [7] was inactive. For the same molecule, the molecule was classed as inactive in assay [8]. Moreover, the Potency entry in assay [9] and in assay [10] was “inactive” in each case.
On to `OCCc1ccccn1`, for which the call in [1], in assay [2], in [3], in assay [4], in [5] and in [7] was inactive. Further, the outcome in assay [8] was inactive. The Potency result in assay [9] and in assay [10] was “inactive” each time.
Turning to `CCOC(=O)OC(C)OC1=C(C(=O)Nc2ccccn2)N(C)S(=O)(=O)c2ccccc21` (stereo not drawn), the molecule was classed as inactive in assay [1], in assay [2], in assay [3], in assay [4], in assay [5] and in assay [7]. Besides, the molecule was classed as inactive in [8]. Moreover, the Potency in [9] is 5.35 µM (active).
In the case of `CN1C(C)(C)CC(O)CC1(C)C`, the call in assay [1], in [2], in assay [4], in [5], in assay [6] and in [7] was inactive. Further, the molecule was classed as inactive in [8].
Take `CO[C@@]1(NC(=O)CSC[C@@H](N)C(=O)O)C(=O)N2C(C(=O)O)=C(CSc3nnnn3C)CS[C@@H]21`: the outcome in assay [1], in [2], in assay [4], in assay [5], in assay [6] and in assay [7] was inactive. Besides, the molecule was classed as inactive in assay [8].
On to `CC(C(=O)O)c1cccc(Oc2ccccc2)c1` (stereo not drawn), for which the fluorescence, % of fluorescein in assay [1] is 0.0474% [at 18.6 µM]. Also, the fluorescence, % of fluorescent control in [2] is -0.022% [at 18.6 µM]; in assay [4], -0.0434% [at 18.6 µM]; in assay [6], -0.0014% [at 18.6 µM]; in [8], -0.0143% [at 18.6 µM]. In addition, in assay [5], the fluorescence, % of Rose Bengal was 0.647% [at 18.6 µM]. Also, the fluorescence, % of fluorescein control in assay [7] was 0.0607% [at 18.6 µM].
As to `Nc1ccn([C@@H]2O[C@H](CO)[C@@H](O)C2(F)F)c(=O)n1`, the molecule was classed as inactive in [1], in assay [2], in assay [3], in assay [4], in assay [5] and in [7]. The result in assay [8] was inactive. In addition, the Potency result in assay [9] is “inactive”.
In the case of `CC(COc1ccccc1)NN` (stereo not drawn), the result in [1], in assay [2], in [3], in [4], in assay [5] and in assay [7] was inactive. In assay [8], the call was inactive. For the same molecule, the Potency entry in assay [9] and in assay [10] was “inactive” each time.
For `OCCCCCO`, the molecule was called inactive in [1], in assay [2], in assay [3], in [4], in assay [5] and in [7]. Besides, the molecule was classed as inactive in [8].
For `C1CCC2(CCCCO2)OC1`, the call in [1], in assay [2], in assay [3], in assay [4], in assay [5] and in assay [7] was inactive. In addition, the molecule was called inactive in assay [8]. Also, the Potency result in assay [9] and in assay [10] was “inactive” in each case.
`CCC(C(=O)NC(=O)NC(C)=O)c1ccccc1` (stereo not drawn): the result in assay [1], in assay [2], in assay [3], in assay [4], in [5] and in [7] was inactive. Further, in [8], the call was inactive. In addition, the Potency result in assay [9] and in [10] was “inactive” in each case.
`CC(N)C12CC3CC(CC(C3)C1)C2` (stereo not drawn): the result in assay [1], in assay [2], in assay [3], in assay [4], in [5] and in assay [7] was inactive. The molecule was classed as inactive in assay [8]. In assay [9], the Potency result was “inactive”.
For `CCCc1ncc(C[n+]2ccccc2C)c(N)n1`, the fluorescence, % of fluorescein in assay [1] was -0.083% [at 18.6 µM]. Besides, the fluorescence, % of fluorescent control in [2] was -0.136% [at 18.6 µM]; in assay [4], 0.0061% [at 18.6 µM]; in [8], -0.0148% [at 18.6 µM]. Further, the activity change in [3] was -0.0094% [at 18.6 µM]. Moreover, the fluorescence, % of Rose Bengal in [5] was -0.0113% [at 18.6 µM]. The fluorescence, % of fluorescein control in assay [7] was 0.0635% [at 18.6 µM]. For the same molecule, the Potency entry in [9] and in assay [10] was “inactive” throughout.
For `O=C1NC(=O)C2CC=CCC12` (stereo not drawn), the result in assay [1], in assay [2], in [3], in assay [4], in assay [5] and in [7] was inactive. The molecule was called inactive in assay [8]. In addition, the Potency result in assay [9] and in assay [10] was “inactive” in each case.
Turning to `CC(C)(C)OC(=O)c1cccc(N)c1`, the outcome in assay [1], in [2], in assay [3], in assay [4], in [5] and in assay [7] was inactive. In addition, in [8], the molecule was called inactive. For the same molecule, the Potency entry in assay [9] and in assay [10] was “inactive” in each case.
